Source: PubChem BioAssay
Sampled rows, rich in hits. Any-hit rate of the full collection: about 5.3%.
FMDV inh = antivirals against foot and mouth disease virus. FMDV antiviral cell-based qHTS. Potency, µM (doses to about 57.9 µM), inactives show top-dose activity change, negative = inhibition, most hits filed as inhibitors. hit rate 1.2% among 410,000. AID 1159524; calls by dose curve; tested in HEK293T cells; note: read-out not given here; nearly all actives have a fitted effect of over 45% in size
VACV mCherry inh = vaccinia inhibition (mCherry reporter); Vaccinia virus mCherry reporter infection, fluorescence; Potency, µM (doses to about 36.5 µM), without a hit: top-dose activity change, negative = inhibition, actives largely listed as inhibitors; hit rate 0.63% among 310,000; calls by dose curve; tested in A549 cells; note: nearly all actives have a fitted effect of over 35% in size
Lassa entry inh = Lassa virus entry inhibition. Lassa virus pseudotype entry inhibition, cell reporter. Potency, µM (titrated, usually from 37.9 µM), for the others: at the top dose activity change, negative = inhibition, usual class: inhibitors. hit rate 1.2% among 300,000; calls by dose curve; tested in HEK293 cells; note: nearly all actives have a fitted effect of over 50% in size
Marburg entry inh = inhibitors of Marburg virus binding or cell entry. Potency, µM (series often up to 37.8 µM), for inactives: at the highest dose activity change, negative = inhibition, actives largely listed as inhibitors. Marburg virus pseudotyped entry inhibition, cell reporter. AID 540276. hit rate 1.8% among 300,000; calls by dose curve; tested in HEK293 cells
Vaccinia Venus = inhibitors of vaccinia virus (Venus reporter); Potency, µM (top dose mostly 36.5 µM), inactives show at the top dose activity change, negative = inhibition, usual class: inhibitors; hit rate 0.46% among 330,000; Vaccinia virus Venus reporter expression, fluorescence; AID 720580; calls by dose curve; tested in A549 cells; note: nearly all actives have a fitted effect of over 30% in size
HCV inh = inhibitors of hepatitis C virus infection; Huh7.5.1 HCVcc-Cre infection, luciferase reporter, 44 h; Potency, µM (titrated, usually from 41.8 µM), inactives show at the highest dose activity change, negative = inhibition, hits mostly inhibitors; hit rate 3.4% among 340,000; active = well fitted inhibition curve with a large enough effect; inconclusive = small, poorly fitted or top-dose-only effect, or another doubt; inactive = no such curve, though single readings can be large or run the other way
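A cell-based infection assay in which seeded cells (1,000 per well) receive test compound after 4 h, are inoculated with HCVcc-Cre at approximately 0.5 moi, and are incubated 44 h before luminescence detection.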
Starred values were filed as active, the others as inactive; i = inactive; ? = inconclusive; / = no result given; [ ] = remark or other dose. % is set by controls: 0 for no effect and ±100 for the full control effect; potency is the fitted concentration of half-maximal effect.

SMILES | FMDV inh | VACV mCherry inh | Lassa entry inh | Marburg entry inh | Vaccinia Venus | HCV inh
CCOC(=O)c1nc(NNC(=O)c2ccc([N+](=O)[O-])cc2)sc1C | -1.9% | ? | ? | 8.91µM* | ? | ?
CCOC(=O)c1cc2c(=O)n3ccccc3nc2n(CCOC)c1=NC(=O)C(C)(C)C | -18.3% | / | -1.3% | 2.3% | / | ?
CC(C)C[C@@H](CO)NS(=O)(=O)c1c(F)cccc1F | -11.0% | -10.9% | / | ? | -5.6% | 3.55µM*
CCN(CC)S(=O)(=O)c1cccc(NC(=O)COC(=O)c2[nH]c(C)c(C(C)=O)c2C)c1 | 11.2µM* | -28.1% | / | / | ? | /
COc1cc(OC)c(OC)cc1/C=N/N(C)c1ccccc1 | -16.3% | / | 1.0% | ? | -16.8% | 8.91µM*
Nc1nn2c(-c3ccccc3)cc(=O)[nH]c2c1N=Nc1ccc(O)cc1 | -4.5% | -19.8% | ? | ? | -8.4% | -14.0%
Cc1cc(SCC(=O)c2cccs2)nc2ccccc12 | 78.1% | ? | 4.4% | 11.0% | ? | 10µM*
Cc1cccc(OCC(O)Cn2c(=N)n(CCN3CCCCC3)c3ccccc32)c1 (configuration not stated) | ? | ? | ? | 0.517µM* | ? | 7.08µM*
C=CCCN1C(=O)NC(c2ccccc2)C(C(C)=O)=C1C (configuration not stated) | / | / | / | 28.5%[14.2 µM] | / | /
CNC(=O)c1nnsc1S(=O)(=O)c1ccc(Cl)cc1 | ? | ? | ? | 2.82µM* | ? | ?
CCOC(=O)c1c(-c2ccc(OC)cc2)oc2ccc(OC(=O)N(C)C)cc12 | ? | / | ? | 18.3µM* | / | 0.316µM*
Cc1cc(Br)ccc1SCC(=O)NCC(c1ccco1)N1CCCCC1 (configuration not stated) | -22.6% | i | -18.4% | ? | -4.4% | -5.8%
CC(C)c1ccc(S(=O)(=O)c2cc3cc(Br)ccc3oc2=O)cc1 | ? | -7.9% | ? | 11.2µM* | -1.1% | 5.9%
Cc1cc(C(=O)COC(=O)CNC(=O)c2ccccc2)c(C)n1CC1CCCO1 (configuration not stated) | 15.8µM* | i | 14.3% | -6.4%[46.1 µM] | -0.7% | 0.6%
COc1cc(C(=O)Nc2ccc(S(=O)(=O)N3CCCCC3C)cc2)cc(OC)c1OC (configuration not stated) | -9.0% | / | -19.0% | -14.5% | / | 12.6µM*
COCc1c(C(=O)NC2CCOC(C)(C)C2)cnn1-c1nccc(-c2cccs2)n1 (configuration not stated) | 30.7% | -4.9% | / | / | 4.8% | /
COc1ccccc1-c1ccnc(-n2ncc(C(=O)NCc3cccc(C)n3)c2C)n1 | -7.7% | -11.9% | / | / | 5.7% | /
CSCCC(NC(=O)c1ccc(Cl)cc1Cl)C(=O)N1CCN(C(=O)c2ccccc2)CC1 (configuration not stated) | -14.4% | / | / | / | / | -23.0%
Cc1onc(-c2ccccc2Cl)c1C(=O)Oc1cc(N)n(S(=O)(=O)c2ccc(F)cc2)n1 | 31.6µM* | ? | -20.2% | ? | -25.8% | -25.4%
Cc1nc2ccccc2nc1-c1csc(-c2ccccc2)n1 | / | -19.8% | / | / | -17.0% | /
COc1ccc(CCNc2nc(-c3sc(C)nc3C)cs2)cc1OC | 25.1µM* | / | ? | ? | / | 12.6µM*
Cc1ccccc1OCC(=O)N/N=C/c1ccc([N+](=O)[O-])o1 | ? | / | / | -2.8% | / | ?
Cc1c(C(=O)N2CCc3ccccc3C2)oc2ccc(S(=O)(=O)N3CCCCCC3)cc12 | -3.0% | -18.8% | ? | ? | ? | 8.91µM*
CN(c1ccccc1)S(=O)(=O)c1cc(C(=O)N2CCN(c3ccccn3)CC2)ccc1Cl | 12.6µM* | / | ? | ? | -21.1% | ?
Cc1cc(C)cc(Nc2cc(C)nc3nc(-c4ccco4)nn23)c1 | ? | -24.3% | -28.4%[46.1 µM] | / | -25.1% | /
SMILES | FMDV inh | VACV mCherry inh | Lassa entry inh | Marburg entry inh | Vaccinia Venus | HCV inh
COc1cc(/C=N/NC(=O)c2ccc3nc[nH]c3c2)cc(OC)c1OC | 5.3% | -0.2%[7.34 µM] | -0.9% | 5.3%[46.1 µM] | -3.9%[7.34 µM] | -0.6%
CCOCCc1nnc(NC(=O)C(=O)c2cc(C)n(-c3ccc(C)c(C)c3)c2C)s1 | -3.9% | -21.2% | -7.3%[46.1 µM] | -10.2%[46.1 µM] | -8.1% | /
COc1ccc(NS(=O)(=O)c2ccc(NC(=O)C3CC3)cc2)cc1 | -18.8% | i | ? | -26.0% | -12.2% | 10µM*
COCCn1c(=O)c(C)nc2cncnc21 | -13.2% | / | / | / | / | /
CC(=O)c1c(C)[nH]c(C(=O)Nc2nc(-c3ccc(-c4ccccc4)cc3)cs2)c1C | 11.2µM* | i | ? | ? | -18.2% | ?
COc1ccccc1NC(=O)c1cc2c(=O)oc3ccc(C)cc3c2s1 | -18.2% | -19.3%[7.34 µM] | -10.3%[46.1 µM] | 5.7%[46.1 µM] | -12.0%[7.34 µM] | /
COc1ccc2c(c1)CCc1c(C(=O)Nc3cc(OC)c(Cl)cc3OC)noc1-2 | -10.1% | -0.5% | 11.9%[46.1 µM] | 6.7%[46.1 µM] | -3.1% | /
Fc1ccc(COc2ccc(Br)cc2CNCC2CCCO2)cc1 (configuration not stated) | -21.6% | ? | ? | 3.98µM* | ? | -12.0%
Cc1cc(CNC(=O)c2cnn(-c3ncc4c(n3)-c3ccccc3CCC4)c2C2CC2)on1 | 21.1% | i | / | / | -8.1% | /
CCN(c1ccccc1)S(=O)(=O)c1ccc(N)c(OC)c1 | 0.9% | -8.3% | ? | 3.16µM* | -17.4% | ?
COc1ccc(CCN(C)Cc2ccc(C(=O)Nc3ccccc3)cc2)cc1OC | -24.5% | i | ? | ? | -26.6% | 10µM*
CC[C@@H](C)CCCCC(=O)N[C@H](CCN)C(=O)N[C@@H](C(=O)N[C@H](CCN)C(=O)N[C@@H]1CCNC(=O)C([C@@H](C)O)NC(=O)[C@@H](CCN)NC(=O)[C@@H](CCN)NC(=O)[C@@H](CC(C)C)NC(=O)[C@@H](Cc2ccccc2)NC(=O)[C@@H](CCN)NC1=O)[C@@H](C)O (some centres not stated) | -1.7% | 0.2% | / | / | 8.7% | /
COc1ccccc1OCC(=O)/C=C1/N(C)c2ccccc2C1(C)C | ? | -15.6% | -24.0% | 19.5%[46.1 µM] | -13.5% | 10µM*
Cc1cc(NC(=O)COC(=O)c2ccccc2OCCOc2ccccc2)ccc1Br | / | i | / | / | -9.0% | /
Cn1c(=O)c2c(nc(NCc3ccc4c(c3)OCO4)n2Cc2ccccc2)n(C)c1=O | ? | / | ? | 3.7%[46.1 µM] | -47.9% | ?
CCc1ccc(-n2c(=O)c3c4c(sc3n(CC(=O)NCCCOC)c2=O)CCC4)cc1 | -13.8% | -9.0% | 3.9%[46.1 µM] | 12.1%[46.1 µM] | -10.5% | /
OCCN1CCN(Cc2ccc3c(c2)CN(Cc2cccc4ncccc24)CCO3)CC1 | -15.2% | -8.1% | / | / | 3.2% | /
O=C(Nc1ccc(Oc2ccccc2)nc1)C1CCN(Cc2ccccc2)CC1 | -2.9% | / | / | / | / | ?
CC1=C([N+](=O)[O-])C(c2cccc(Br)c2)C2=C(N1)c1ccccc1C2=O (configuration not stated) | ? | / | ? | 1.3µM* | / | ?
COCC(C)N1C(=O)Cc2c1nc(N)c1c(N)nc(N3CCN(c4ccccc4F)CC3)c(C#N)c21 (configuration not stated) | 31.6µM* | ? | ? | 16.4µM* | -1.5% | ?
CCOc1ccc(NC(=S)N(CCc2c(C)[nH]c3ccc(C)cc23)Cc2ccncc2)cc1 | 4.4% | -6.7% | -9.0% | 2.31µM* | -15.4% | ?
Cc1ccc(C(=O)N[C@@H](C)CN2C3=NC[C@@H](Cc4ccccc4)N3C[C@H]2Cc2ccc(O)cc2)cc1Br | ? | ? | / | / | ? | -2.7%
Cc1noc(C)c1CSCC(=O)N(C)CC(=O)Nc1ccc(F)c(F)c1F | 0.0% | -8.9% | ? | -0.5% | -2.4% | 16.9%
